Source: PubChem BioAssay
Rows were chosen to be rich in hits. Some 7.4% of all compounds tested hit in one or more screens of this group.
SNCA expr inhib – reduces expression of the alpha-synuclein gene; HEK-293 SNCA-luciferase knock-in, luminescence, 24 h; Potency, µM (top dose mostly 57.2 µM), inactives show at the highest dose activity change, negative = inhibition, usual class: inhibitors; 140,000 tested, 0.17% active;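 further: plate controls were DMSO cells for no effect and cell-free wells for full effect; nearly all actives have a fitted effect of over 45% in size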
HEK293 viab – counter-screen for SNCA expression inhibitors: cell viability. HEK-293-SNCA-luc viability, GF-AFC fluorescence, 24 h. Potency, µM (series often up to 57.1 µM), for the others: top-dose activity change, negative = cytotoxicity, most hits filed as cytotoxic. 150,000 tested, 0.12% active;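 further: 0% = DMSO-treated cells and -100% = medium-only wells without cells; nearly all actives have a fitted effect of over 30% in size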
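HEK-293-SNCA-luc cells (1500/well) plated 24 h, then exposed 24 h to a dilution series; GF-AFC added 30 min at 37C, fluorescence 405/540 nm; normalised to medium-only and DMSO wells, Hill fit.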
NPR1 antag – antagonists of human natriuretic peptide receptor Npr1; HEK293 hNpr1 GloSensor cGMP, ANP-stimulated luminescence; 76,000 tested, 1.6% active; P16066; Potency, µM (highest dose often 46.3 µM), without a hit: at the top dose activity change, negative = inhibition, hits mostly inhibitors; calls by dose curve; further: nearly all actives have a fitted effect of over 60% in size
Target sequence (P16066 whole entry, looked up): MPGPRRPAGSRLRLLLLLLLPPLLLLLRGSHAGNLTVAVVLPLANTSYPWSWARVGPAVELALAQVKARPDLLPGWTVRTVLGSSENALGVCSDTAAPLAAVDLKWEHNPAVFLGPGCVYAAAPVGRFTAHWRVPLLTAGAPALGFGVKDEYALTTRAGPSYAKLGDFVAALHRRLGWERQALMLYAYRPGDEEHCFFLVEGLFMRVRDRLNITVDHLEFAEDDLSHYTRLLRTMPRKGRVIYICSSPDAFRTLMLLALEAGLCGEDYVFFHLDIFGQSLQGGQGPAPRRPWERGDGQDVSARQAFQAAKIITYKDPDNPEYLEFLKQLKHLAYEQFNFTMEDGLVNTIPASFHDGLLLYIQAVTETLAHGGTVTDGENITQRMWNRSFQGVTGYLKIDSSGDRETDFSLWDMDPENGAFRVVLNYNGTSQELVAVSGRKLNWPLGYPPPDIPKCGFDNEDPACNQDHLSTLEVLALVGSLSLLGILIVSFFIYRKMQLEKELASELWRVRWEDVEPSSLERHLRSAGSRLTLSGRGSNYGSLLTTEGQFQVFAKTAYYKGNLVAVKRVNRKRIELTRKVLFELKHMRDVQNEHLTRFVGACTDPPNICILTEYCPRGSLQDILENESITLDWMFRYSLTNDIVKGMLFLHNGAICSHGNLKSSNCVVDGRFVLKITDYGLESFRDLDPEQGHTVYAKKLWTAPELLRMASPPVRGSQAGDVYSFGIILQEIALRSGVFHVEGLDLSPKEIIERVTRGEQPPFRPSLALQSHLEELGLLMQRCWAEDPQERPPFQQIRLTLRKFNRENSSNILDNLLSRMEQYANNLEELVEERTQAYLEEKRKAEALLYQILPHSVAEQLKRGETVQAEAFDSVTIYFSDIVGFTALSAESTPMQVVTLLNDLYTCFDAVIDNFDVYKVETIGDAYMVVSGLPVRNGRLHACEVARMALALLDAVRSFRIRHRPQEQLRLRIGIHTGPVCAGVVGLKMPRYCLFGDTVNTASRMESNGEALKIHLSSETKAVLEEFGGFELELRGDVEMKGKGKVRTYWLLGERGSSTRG
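Compound pre-incubated 30 min at room temperature on GloSensor-loaded HEK293 cells stably carrying hNpr1 and the pGS-40F cGMP biosensor. Stimulation uses hNppA at 0.1 nM final; luminescence is taken at baseline and 20 min post-agonist.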
HEK293 tox – cytotoxic compounds in HEK 293 cells. AID 1345083. HEK 293 viability, ATP luminescence (CellTiter-Glo), 48-72 h. Potency, µM (doses to about 115 µM), for the others: at the highest dose activity change, negative = cytotoxicity, most hits filed as inhibitors. 94,000 tested, 6.6% active; further: nearly all actives have a fitted effect of over 60% in size
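HEK 293 cells seeded at 250 cells/well were exposed to compound for 48 or 72 hr at 37 degree Celsius. Viability taken as ATP content by CellTiter-Glo luminescence.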
3T3 cytotox – kills NIH 3T3 cells; NIH 3T3 viability, CellTiter-Glo ATP luminescence, 48-72 h; Potency, µM (top dose mostly 96.7 µM), for inactives: at the highest dose activity change, negative = cytotoxicity, actives largely listed as inhibitors; 94,000 tested, 4.3% active; further: nearly all actives have a fitted effect of over 55% in size
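Mouse fibroblast NIH 3T3 cells, 400 per well, received compound via pintool and were incubated for 48 or 72 hr prior to CellTiter-Glo ATP luminescence measurement.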
FLuc inh – inhibitors of firefly (Photinus pyralis) luciferase | purified P. pyralis luciferase, luminescence, biochemical | Potency, µM (top dose mostly 115 µM), usual class: inhibitors | 76,000 tested, 2.5% active; further: nearly all actives have a fitted effect of over 65% in size
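Inhibitors were tested against purified firefly luciferase in a biochemical, low-substrate format (both substrates at 10uM) and luminescence measured with a CCD imager.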
Numbers without * were called inactive; [ ] = another dose, or the depositor's remark. Unless noted, the call rests on the fitted dose curve; in most records, active means well fitted curve in the direction sought with a large enough effect; inconclusive means small, poorly fitted or top-dose-only effect, or another doubt; inactive means no such curve, though single readings can be large; an effect the other way counts as inactive or inconclusive. Unless noted, on the % scale 0 is the no-effect control and ±100 the full control effect; potency means the concentration at half of the fitted maximal effect.

`O=C1Nc2ccc(-c3ccccc3F)cc2C(=O)N2C[C@@H](NS(=O)(=O)c3ccc(F)cc3)C[C@@H]12` gave SNCA expr inhib -8.5%, HEK293 viab 3.1%, NPR1 antag 0.1%, HEK293 tox inconclusive, 3T3 cytotox inconclusive and FLuc inh inactive.
Screening CCCNC(=O)NC[C@@H]1C=C(C)[C@H](Cc2nc3ccc(OC)cc3[nH]2)C[C@H]1C(C)C returned SNCA expr inhib inconclusive, HEK293 viab 28.2µM*, NPR1 antag inconclusive, HEK293 tox inconclusive, 3T3 cytotox 39.8µM* and FLuc inh inactive.
For COc1ccccc1CN1CCc2nc(C(=O)Nc3nc(C)cs3)oc2CC1 the results were SNCA expr inhib 38.9%[87.6 µM], HEK293 viab 1.9%[87.6 µM], NPR1 antag -11.5%[70.6 µM], HEK293 tox inconclusive, 3T3 cytotox inconclusive and FLuc inh 25.1µM*.
Screening O=C(COc1ccccc1)NC1CCCc2c1[nH]c1c(Cl)cccc21 (stereo not given) returned SNCA expr inhib -16.3%, HEK293 viab 6.0%, NPR1 antag -2.1%, HEK293 tox 44.7µM*, 3T3 cytotox inconclusive and FLuc inh inactive.
Screening O=[S+]1([O-])NCC2(CCN(Cc3ccc(C(F)(F)F)cc3)C2)Nc2ccccc21 (stereo not given) returned SNCA expr inhib 10.7%, HEK293 viab 15.2%, NPR1 antag -12.3%, HEK293 tox inconclusive, 3T3 cytotox inconclusive and FLuc inh inactive.
For O=C(NCCOc1ccccc1)c1nc2c(o1)CCN(Cc1cc(F)ccc1F)CC2 the results were SNCA expr inhib 0.7%[87.6 µM], HEK293 viab -7.4%[87.6 µM], NPR1 antag -3.7%[70.6 µM], HEK293 tox inconclusive, 3T3 cytotox inconclusive and FLuc inh inactive.
For COCCNC(=O)c1ccc(OC2CCN(CCC(C)c3ccc(C)o3)CC2)c(Cl)c1 (stereo not given) the results were SNCA expr inhib 20.1%, HEK293 viab -7.6%, NPR1 antag 1.2%, HEK293 tox 89.1µM*, 3T3 cytotox inconclusive and FLuc inh inactive.
For COc1ccccc1Nc1ccnc(N2CCC(NC(=O)c3ccccc3Cl)CC2)n1 the results were SNCA expr inhib 15.4%, HEK293 viab -4.3%, HEK293 tox inconclusive and 3T3 cytotox inconclusive.
CCNc1nc(NCc2ccc(F)cc2)c2cnn(C)c2n1 was read as SNCA expr inhib 4.9% and HEK293 viab -9.4%.
For COc1cccc(N2CCN(C(=O)c3noc(-c4ccc(C)cc4)n3)CC2)c1 the results were SNCA expr inhib 24.1%, HEK293 viab 0.9%, NPR1 antag -7.7%, HEK293 tox inconclusive, 3T3 cytotox -19.9% and FLuc inh 20µM*.
Screening Cc1nc(C2CCCN(C(=O)COC(C)C)C2)cc(N2CCOCC2)n1 (stereo not given) returned SNCA expr inhib 11.1%, HEK293 viab 0.9%, NPR1 antag 4.6%, HEK293 tox -2.2%, 3T3 cytotox 4.0% and FLuc inh inactive.
Cc1cc(C)cc(-c2ccc(CN3CCCC3C(=O)NCc3ccc4c(c3)OCO4)cc2)c1 (stereo not given) was read as SNCA expr inhib -16.0%, HEK293 viab 2.2%, HEK293 tox 50.1µM* and 3T3 cytotox 35.5µM*.
C/C1=C/CCC2=CC(OC2=O)C(C)(C)/C=C/C1=O (stereo not given) was read as HEK293 viab 7.52µM*.
`Cc1cccnc1C(=O)N1C[C@@H](CO)[C@H](c2ccccn2)C1` gave SNCA expr inhib -4.1%, HEK293 viab 4.2%, NPR1 antag -2.1%, HEK293 tox inactive, 3T3 cytotox 2.7% and FLuc inh inactive.
O=C(O)C1(c2ccccc2)CCN(S(=O)(=O)c2ccccc2)CC1 was read as SNCA expr inhib 14.6%, HEK293 viab 3.8%, HEK293 tox inactive and 3T3 cytotox 79.4µM*.
